From publication PMC11006913

Columns and labels:
Assay in all cases: PBM; 200 nM protein, PBS
Details in all cases: dsDNA, one strand shown
VENTX = biological target: T1, VENTX (Homo sapiens, UniProt O95231 78-163, R121Q)
T1 sequence: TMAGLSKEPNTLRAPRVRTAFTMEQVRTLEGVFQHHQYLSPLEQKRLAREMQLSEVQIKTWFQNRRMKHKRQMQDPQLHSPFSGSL

HOXA4 [1] = biological target: HOXA4 (Homo sapiens, UniProt Q00056 201-287, W262R)
HOXA7 [2] = biological target: HOXA7 (Homo sapiens, UniProt P31268 116-202)
ALX4 [3] = biological target: ALX4 (Homo sapiens, UniProt Q9H161 200-286)
ALX4 (Homo sapiens, UniProt Q9H161 200-286), sequence (Q9H161 200-286): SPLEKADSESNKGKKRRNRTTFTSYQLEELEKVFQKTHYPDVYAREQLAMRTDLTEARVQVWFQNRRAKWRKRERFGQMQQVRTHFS

PRRX1 [4] = biological target: PRRX1 (Homo sapiens, UniProt P54821 80-166, F113S)
PRRX1 (Homo sapiens, UniProt P54821 80-166, F113S), sequence (P54821 80-166 F113S): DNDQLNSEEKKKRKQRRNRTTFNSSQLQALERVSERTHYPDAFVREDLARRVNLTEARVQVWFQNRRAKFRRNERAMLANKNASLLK

HOXB6 [5] = biological target: HOXB6 (Homo sapiens, UniProt P17509 132-218, K202E)
HOXB6 (Homo sapiens, UniProt P17509 132-218, K202E), sequence (P17509 132-218 K202E): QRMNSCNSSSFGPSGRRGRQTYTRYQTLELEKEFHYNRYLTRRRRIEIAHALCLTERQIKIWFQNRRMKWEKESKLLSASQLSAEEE

ALX4 [6] = biological target: ALX4 (Homo sapiens, UniProt Q9H161 200-286, Q225E)
ALX4 (Homo sapiens, UniProt Q9H161 200-286, Q225E), sequence (Q9H161 200-286 Q225E): as the sequence (Q9H161 200-286) above, with Q26E counted along it

HOXA2 = HOXA2 (Homo sapiens, UniProt O43364 129-215, R185T)
HOXA2, sequence (O43364 129-215 R185T): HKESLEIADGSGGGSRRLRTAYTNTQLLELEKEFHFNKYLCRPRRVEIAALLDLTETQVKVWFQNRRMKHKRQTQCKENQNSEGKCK

HOXA4 [7] = biological target: HOXA4 (Homo sapiens, UniProt Q00056 201-287, R217L)
HOXA4 (Homo sapiens, UniProt Q00056 201-287, R217L), sequence (Q00056 201-287 R217L): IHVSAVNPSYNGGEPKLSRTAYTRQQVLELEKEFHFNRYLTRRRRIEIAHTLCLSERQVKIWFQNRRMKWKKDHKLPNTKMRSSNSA

MSX2 [8] = biological target: MSX2 (Homo sapiens, UniProt P35548 130-214, R199I)
MSX2 (Homo sapiens, UniProt P35548 130-214, R199I), sequence (P35548 130-214 R199I): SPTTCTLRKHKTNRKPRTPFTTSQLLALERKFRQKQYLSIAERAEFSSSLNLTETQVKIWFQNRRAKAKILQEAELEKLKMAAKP

HOXA4 [9] = biological target: HOXA4 (Homo sapiens, UniProt Q00056 201-287)
HOXA4 (Homo sapiens, UniProt Q00056 201-287), sequence (Q00056 201-287): as the sequence (Q00056 201-287 R217L) above, with L17R counted along it

MSX2 [10] = biological target: MSX2 (Homo sapiens, UniProt P35548 130-214)
MSX2 (Homo sapiens, UniProt P35548 130-214), sequence (P35548 130-214): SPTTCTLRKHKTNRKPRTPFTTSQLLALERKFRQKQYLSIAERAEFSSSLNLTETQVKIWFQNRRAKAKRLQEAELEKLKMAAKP

VAX1 [11] = biological target: VAX1 (Homo sapiens, UniProt Q5SQQ9 86-172)
VAX1 (Homo sapiens, UniProt Q5SQQ9 86-172), sequence (Q5SQQ9 86-172): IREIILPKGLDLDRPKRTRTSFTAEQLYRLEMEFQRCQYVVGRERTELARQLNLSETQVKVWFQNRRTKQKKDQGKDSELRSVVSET

MSX2 [12] = biological target: MSX2 (Homo sapiens, UniProt P35548 130-214, F161Y)
MSX2 (Homo sapiens, UniProt P35548 130-214, F161Y), sequence (P35548 130-214 F161Y): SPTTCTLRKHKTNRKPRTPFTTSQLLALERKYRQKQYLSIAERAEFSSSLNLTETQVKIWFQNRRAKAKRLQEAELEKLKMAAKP

VAX1 [13] = biological target: VAX1 (Homo sapiens, UniProt Q5SQQ9 86-172, T142I)
VAX1 (Homo sapiens, UniProt Q5SQQ9 86-172, T142I), sequence (Q5SQQ9 86-172 T142I): as the sequence (Q5SQQ9 86-172) above, with T57I counted along it

HOXA7 [14] = biological target: HOXA7 (Homo sapiens, UniProt P31268 116-202, W177C)
HOXA7 (Homo sapiens, UniProt P31268 116-202, W177C), sequence (P31268 116-202 W177C): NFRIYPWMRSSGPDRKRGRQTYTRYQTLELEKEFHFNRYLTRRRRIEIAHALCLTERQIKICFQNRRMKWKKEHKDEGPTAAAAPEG

HOXA4 [15] = biological target: HOXA4 (Homo sapiens, UniProt Q00056 201-287, W262F)
HOXA4 (Homo sapiens, UniProt Q00056 201-287, W262F), sequence (Q00056 201-287 W262F): as the sequence (Q00056 201-287 R217L) above, with L17R, W62F counted along it

PRRX1 [16] = biological target: PRRX1 (Homo sapiens, UniProt P54821 80-166)
PRRX1 (Homo sapiens, UniProt P54821 80-166), sequence (P54821 80-166): as the sequence (P54821 80-166 F113S) above, with S34F counted along it

VAX1 [17] = biological target: VAX1 (Homo sapiens, UniProt Q5SQQ9 86-172, K157R)
VAX1 (Homo sapiens, UniProt Q5SQQ9 86-172, K157R), sequence (Q5SQQ9 86-172 K157R): as the sequence (Q5SQQ9 86-172) above, with K72R counted along it

HOXB6 [18] = biological target: HOXB6 (Homo sapiens, UniProt P17509 132-218)
HOXB6 (Homo sapiens, UniProt P17509 132-218), sequence (P17509 132-218): as the sequence (P17509 132-218 K202E) above, with E71K counted along it

HOXA4 (Homo sapiens, UniProt Q00056 201-287, W262R), sequence (Q00056 201-287 W262R): as the sequence (Q00056 201-287 R217L) above, with L17R, W62R counted along it
HOXA7 (Homo sapiens, UniProt P31268 116-202), sequence (P31268 116-202): as the sequence (P31268 116-202 W177C) above, with C62W counted along it

Sequence | binding signal (VENTX) | binding signal (HOXA4 [1]) | binding signal (HOXA7 [2]) | binding signal (ALX4 [3]) | binding signal (PRRX1 [4]) | binding signal (HOXB6 [5]) | binding signal (ALX4 [6]) | binding signal (HOXA2) | binding signal (HOXA4 [7]) | binding signal (MSX2 [8]) | binding signal (HOXA4 [9]) | binding signal (MSX2 [10]) | binding signal (VAX1 [11]) | binding signal (MSX2 [12]) | binding signal (VAX1 [13]) | binding signal (HOXA7 [14]) | binding signal (HOXA4 [15]) | binding signal (PRRX1 [16]) | binding signal (VAX1 [17]) | binding signal (HOXB6 [18])
ATAATTAG | 12.4 upbm affinity estimate (log intensity, higher = more binding, comparable within an allelic series) | 10.9 upbm affinity estimate (log intensity, higher = more binding, comparable within an allelic series) | 11.8 upbm affinity estimate (log intensity, higher = more binding, comparable within an allelic series) | 14.4 upbm affinity estimate (log intensity, higher = more binding, comparable within an allelic series) | 11.9 upbm affinity estimate (log intensity, higher = more binding, comparable within an allelic series) | 10.1 upbm affinity estimate (log intensity, higher = more binding, comparable within an allelic series) | 14.2 upbm affinity estimate (log intensity, higher = more binding, comparable within an allelic series) | 13.9 upbm affinity estimate (log intensity, higher = more binding, comparable within an allelic series) | 12.7 upbm affinity estimate (log intensity, higher = more binding, comparable within an allelic series) | 13.2 upbm affinity estimate (log intensity, higher = more binding, comparable within an allelic series) | 14.2 upbm affinity estimate (log intensity, higher = more binding, comparable within an allelic series) | 14.1 upbm affinity estimate (log intensity, higher = more binding, comparable within an allelic series) | 13.8 upbm affinity estimate (log intensity, higher = more binding, comparable within an allelic series) | 13.7 upbm affinity estimate (log intensity, higher = more binding, comparable within an allelic series) | 13.9 upbm affinity estimate (log intensity, higher = more binding, comparable within an allelic series) | 9.08 upbm affinity estimate (log intensity, higher = more binding, comparable within an allelic series) | 12.3 upbm affinity estimate (log intensity, higher = more binding, comparable within an allelic series) | 13.7 upbm affinity estimate (log intensity, higher = more binding, comparable within an allelic series) | 13.9 upbm affinity estimate (log intensity, higher = more binding, comparable within an allelic series) | 12.2 upbm affinity estimate (log intensity, higher = more binding, comparable within an allelic series)
AGCAATTA | 12 upbm affinity estimate (log intensity, higher = more binding, comparable within an allelic series) | 10.5 upbm affinity estimate (log intensity, higher = more binding, comparable within an allelic series) | 11.7 upbm affinity estimate (log intensity, higher = more binding, comparable within an allelic series) | 13.8 upbm affinity estimate (log intensity, higher = more binding, comparable within an allelic series) | 11.1 upbm affinity estimate (log intensity, higher = more binding, comparable within an allelic series) | 9.92 upbm affinity estimate (log intensity, higher = more binding, comparable within an allelic series) | 13 upbm affinity estimate (log intensity, higher = more binding, comparable within an allelic series) | 12.8 upbm affinity estimate (log intensity, higher = more binding, comparable within an allelic series) | 12 upbm affinity estimate (log intensity, higher = more binding, comparable within an allelic series) | 13.2 upbm affinity estimate (log intensity, higher = more binding, comparable within an allelic series) | 13.7 upbm affinity estimate (log intensity, higher = more binding, comparable within an allelic series) | 14.1 upbm affinity estimate (log intensity, higher = more binding, comparable within an allelic series) | 12.9 upbm affinity estimate (log intensity, higher = more binding, comparable within an allelic series) | 13.8 upbm affinity estimate (log intensity, higher = more binding, comparable within an allelic series) | 12.8 upbm affinity estimate (log intensity, higher = more binding, comparable within an allelic series) | 8.7 upbm affinity estimate (log intensity, higher = more binding, comparable within an allelic series) | 11.5 upbm affinity estimate (log intensity, higher = more binding, comparable within an allelic series) | 13.3 upbm affinity estimate (log intensity, higher = more binding, comparable within an allelic series) | 12.7 upbm affinity estimate (log intensity, higher = more binding, comparable within an allelic series) | 12 upbm affinity estimate (log intensity, higher = more binding, comparable within an allelic series)
GCAAGGGC | – | 9.8 upbm affinity estimate (log intensity, higher = more binding, comparable within an allelic series) | – | – | – | – | – | – | 9.73 upbm affinity estimate (log intensity, higher = more binding, comparable within an allelic series) | – | 9.73 upbm affinity estimate (log intensity, higher = more binding, comparable within an allelic series) | – | – | – | – | – | 9.87 upbm affinity estimate (log intensity, higher = more binding, comparable within an allelic series) | – | – | –
GGCAATTA | 11.9 upbm affinity estimate (log intensity, higher = more binding, comparable within an allelic series) | 10.5 upbm affinity estimate (log intensity, higher = more binding, comparable within an allelic series) | 11.7 upbm affinity estimate (log intensity, higher = more binding, comparable within an allelic series) | 13.6 upbm affinity estimate (log intensity, higher = more binding, comparable within an allelic series) | – | 9.93 upbm affinity estimate (log intensity, higher = more binding, comparable within an allelic series) | 12.9 upbm affinity estimate (log intensity, higher = more binding, comparable within an allelic series) | 13 upbm affinity estimate (log intensity, higher = more binding, comparable within an allelic series) | 12.1 upbm affinity estimate (log intensity, higher = more binding, comparable within an allelic series) | 12.9 upbm affinity estimate (log intensity, higher = more binding, comparable within an allelic series) | 13.7 upbm affinity estimate (log intensity, higher = more binding, comparable within an allelic series) | 13.9 upbm affinity estimate (log intensity, higher = more binding, comparable within an allelic series) | 12.9 upbm affinity estimate (log intensity, higher = more binding, comparable within an allelic series) | 13.6 upbm affinity estimate (log intensity, higher = more binding, comparable within an allelic series) | 13 upbm affinity estimate (log intensity, higher = more binding, comparable within an allelic series) | 8.77 upbm affinity estimate (log intensity, higher = more binding, comparable within an allelic series) | 11.4 upbm affinity estimate (log intensity, higher = more binding, comparable within an allelic series) | – | 12.8 upbm affinity estimate (log intensity, higher = more binding, comparable within an allelic series) | 12.2 upbm affinity estimate (log intensity, higher = more binding, comparable within an allelic series)
CTAATTAC | 12.7 upbm affinity estimate (log intensity, higher = more binding, comparable within an allelic series) | 10.8 upbm affinity estimate (log intensity, higher = more binding, comparable within an allelic series) | 11.9 upbm affinity estimate (log intensity, higher = more binding, comparable within an allelic series) | 14.4 upbm affinity estimate (log intensity, higher = more binding, comparable within an allelic series) | 11.5 upbm affinity estimate (log intensity, higher = more binding, comparable within an allelic series) | 10 upbm affinity estimate (log intensity, higher = more binding, comparable within an allelic series) | 13.8 upbm affinity estimate (log intensity, higher = more binding, comparable within an allelic series) | 14.2 upbm affinity estimate (log intensity, higher = more binding, comparable within an allelic series) | 12.7 upbm affinity estimate (log intensity, higher = more binding, comparable within an allelic series) | 13.2 upbm affinity estimate (log intensity, higher = more binding, comparable within an allelic series) | 14.2 upbm affinity estimate (log intensity, higher = more binding, comparable within an allelic series) | 14.1 upbm affinity estimate (log intensity, higher = more binding, comparable within an allelic series) | 14 upbm affinity estimate (log intensity, higher = more binding, comparable within an allelic series) | 13.8 upbm affinity estimate (log intensity, higher = more binding, comparable within an allelic series) | 14 upbm affinity estimate (log intensity, higher = more binding, comparable within an allelic series) | 8.84 upbm affinity estimate (log intensity, higher = more binding, comparable within an allelic series) | 12.5 upbm affinity estimate (log intensity, higher = more binding, comparable within an allelic series) | 13.6 upbm affinity estimate (log intensity, higher = more binding, comparable within an allelic series) | 14.1 upbm affinity estimate (log intensity, higher = more binding, comparable within an allelic series) | 12.3 upbm affinity estimate (log intensity, higher = more binding, comparable within an allelic series)
CCCTACGG | 8.13 upbm affinity estimate (log intensity, higher = more binding, comparable within an allelic series) | 9.76 upbm affinity estimate (log intensity, higher = more binding, comparable within an allelic series) | – | – | – | – | – | – | 9.8 upbm affinity estimate (log intensity, higher = more binding, comparable within an allelic series) | – | 9.86 upbm affinity estimate (log intensity, higher = more binding, comparable within an allelic series) | – | – | – | – | – | 9.84 upbm affinity estimate (log intensity, higher = more binding, comparable within an allelic series) | – | – | –
CAATTAGC | 12.6 upbm affinity estimate (log intensity, higher = more binding, comparable within an allelic series) | 10.5 upbm affinity estimate (log intensity, higher = more binding, comparable within an allelic series) | 11.3 upbm affinity estimate (log intensity, higher = more binding, comparable within an allelic series) | 14.1 upbm affinity estimate (log intensity, higher = more binding, comparable within an allelic series) | 11.1 upbm affinity estimate (log intensity, higher = more binding, comparable within an allelic series) | – | 13.5 upbm affinity estimate (log intensity, higher = more binding, comparable within an allelic series) | 13.4 upbm affinity estimate (log intensity, higher = more binding, comparable within an allelic series) | 11.9 upbm affinity estimate (log intensity, higher = more binding, comparable within an allelic series) | 13.1 upbm affinity estimate (log intensity, higher = more binding, comparable within an allelic series) | 13.9 upbm affinity estimate (log intensity, higher = more binding, comparable within an allelic series) | 14.1 upbm affinity estimate (log intensity, higher = more binding, comparable within an allelic series) | 13.5 upbm affinity estimate (log intensity, higher = more binding, comparable within an allelic series) | 13.8 upbm affinity estimate (log intensity, higher = more binding, comparable within an allelic series) | 13.3 upbm affinity estimate (log intensity, higher = more binding, comparable within an allelic series) | 8.77 upbm affinity estimate (log intensity, higher = more binding, comparable within an allelic series) | 11.5 upbm affinity estimate (log intensity, higher = more binding, comparable within an allelic series) | 13.4 upbm affinity estimate (log intensity, higher = more binding, comparable within an allelic series) | 13.3 upbm affinity estimate (log intensity, higher = more binding, comparable within an allelic series) | –
AATTAATC | 11.8 upbm affinity estimate (log intensity, higher = more binding, comparable within an allelic series) | 10.6 upbm affinity estimate (log intensity, higher = more binding, comparable within an allelic series) | 11.3 upbm affinity estimate (log intensity, higher = more binding, comparable within an allelic series) | 13.9 upbm affinity estimate (log intensity, higher = more binding, comparable within an allelic series) | 11.3 upbm affinity estimate (log intensity, higher = more binding, comparable within an allelic series) | 10 upbm affinity estimate (log intensity, higher = more binding, comparable within an allelic series) | 13.2 upbm affinity estimate (log intensity, higher = more binding, comparable within an allelic series) | 12.6 upbm affinity estimate (log intensity, higher = more binding, comparable within an allelic series) | 12.3 upbm affinity estimate (log intensity, higher = more binding, comparable within an allelic series) | 12.3 upbm affinity estimate (log intensity, higher = more binding, comparable within an allelic series) | 13.9 upbm affinity estimate (log intensity, higher = more binding, comparable within an allelic series) | 13.3 upbm affinity estimate (log intensity, higher = more binding, comparable within an allelic series) | – | 13 upbm affinity estimate (log intensity, higher = more binding, comparable within an allelic series) | – | 8.73 upbm affinity estimate (log intensity, higher = more binding, comparable within an allelic series) | 11.3 upbm affinity estimate (log intensity, higher = more binding, comparable within an allelic series) | 13.3 upbm affinity estimate (log intensity, higher = more binding, comparable within an allelic series) | – | 11.6 upbm affinity estimate (log intensity, higher = more binding, comparable within an allelic series)
CAATTATC | 11.7 upbm affinity estimate (log intensity, higher = more binding, comparable within an allelic series) | 10.5 upbm affinity estimate (log intensity, higher = more binding, comparable within an allelic series) | 11.2 upbm affinity estimate (log intensity, higher = more binding, comparable within an allelic series) | 13.8 upbm affinity estimate (log intensity, higher = more binding, comparable within an allelic series) | 11.3 upbm affinity estimate (log intensity, higher = more binding, comparable within an allelic series) | 9.98 upbm affinity estimate (log intensity, higher = more binding, comparable within an allelic series) | 13.2 upbm affinity estimate (log intensity, higher = more binding, comparable within an allelic series) | 12.4 upbm affinity estimate (log intensity, higher = more binding, comparable within an allelic series) | 11.9 upbm affinity estimate (log intensity, higher = more binding, comparable within an allelic series) | 13 upbm affinity estimate (log intensity, higher = more binding, comparable within an allelic series) | 13.6 upbm affinity estimate (log intensity, higher = more binding, comparable within an allelic series) | 13.9 upbm affinity estimate (log intensity, higher = more binding, comparable within an allelic series) | – | 13.7 upbm affinity estimate (log intensity, higher = more binding, comparable within an allelic series) | – | 8.91 upbm affinity estimate (log intensity, higher = more binding, comparable within an allelic series) | 11.2 upbm affinity estimate (log intensity, higher = more binding, comparable within an allelic series) | 13.4 upbm affinity estimate (log intensity, higher = more binding, comparable within an allelic series) | – | 11.6 upbm affinity estimate (log intensity, higher = more binding, comparable within an allelic series)
